Results on 15 compounds are retold here after PubChem BioAssay.

The nature of experiment [1]: compound effects on lung adenocarcinoma cell viability – A549, calcein-AM fluorescence, 48 h, basal, profiling panel (AID 1162). Conditions: higher = more signal.
The nature of experiment [2]: compound effects on differentiated 3T3-L1 adipocyte viability – cell-based, 3T3-L1 adipocytes, calcein-AM fluorescence, 48 h, basal, profiling panel (AID 1163). Conditions: 3T3-L1 adipocytes viability, higher = more signal.
A short description of experiment [3]: compound effects on hepatocellular carcinoma cell viability – HepG2, calcein-AM fluorescence, 48 h, basal, profiling panel (AID 1164). Conditions: higher = more signal.
Experiment [4] in a line: compound effects on multiple myeloma cell viability – MM1S, calcein-AM fluorescence, 48 h, basal, profiling panel (AID 1165). Conditions: higher = more signal.
A short description of experiment [5]: calcein-AM signal in unstimulated myeloma cells – cell-based, calcein-AM fluorescence, 48 h, PK04 Diversity Set, profiling panel (AID 1166).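 Further: cells grown under basal conditions without added stimulus.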 Conditions: RPMI8226 myeloma viability, higher = more signal.
Experiment [6] is described as follows: JC-1 mitochondrial signal, unstimulated HepG2 cells – cell-based, JC-1 fluorescence, 24 h, 100 nL compound, profiling panel (AID 1167). Conditions: HepG2 mitochondrial potential, higher = more signal.
Experiment [7] can be described thus: JC-1 mitochondrial signal, unstimulated adipocytes – cell-based, JC-1 fluorescence, 3T3-L1 adipocytes, 24 h, 100 nL compound, profiling panel (AID 1168). Conditions: JC-1 mitochondrial fluorescence, higher = more signal, called active from +8 up or from −8 down.
A short description of experiment [8]: JC-1 mitochondrial signal, unstimulated myeloma cells – cell-based, JC-1 fluorescence, RPMI8226, 24 h, 100 nL compound, profiling panel (AID 1169). Conditions: JC-1 mitochondrial potential fluorescence, higher = more signal.
Experiment [9] is described as follows: JC-1 mitochondrial signal, unstimulated MM1S myeloma – cell-based, JC-1 fluorescence, 24 h, 100 nL compound, profiling panel (AID 1170). Conditions: MM1S mitochondrial potential, higher = more signal.
The nature of experiment [10]: resazurin metabolic signal in A549 cells – cell-based, resazurin fluorescence, 24 h, PK04 Diversity Set, profiling panel (AID 1171). Conditions: A549 viability, higher = more signal, called active from +8 up or from −8 down. (In general: The colour change of resazurin is a common sign of viable cells or microbes.)

Activity calls are given as the source filed them.
Further: test concentration not given here.

As for `CCOC1=C2C(c3ccc(C)cc3)N(S(=O)(=O)c3ccc(C)cc3)CC2n2c(=O)n(-c3ccccc3)c(=O)n2C1` (stereo not given), the z-score in experiment [1] is -0.943; in [2], -0.334; in [3], -0.422; in [4], -0.255; in experiment [5], -0.546; in experiment [6], 1.53. Besides, the z-score in [7] is 0.497 (inactive); in experiment [8] it was 0.709; in experiment [9], -1.03; in experiment [10], -0.629 (inactive).

In the case of `[N-]=[N+]=NCc1ccccc1C[C@@]1(C(=O)NCc2ccccc2)N=C(c2ccc(OCCCO)cc2)O[C@@H]1c1ccccc1CN=[N+]=[N-]`, the z-score is -0.293 in [1]; -0.0193 in [2]; 0.236 in experiment [3]; -0.645 in [4]; -1.13 in experiment [5]; 0.0212 in [6]. In addition, the z-score in experiment [7] is -0.835 (inactive); in [8], -0.66; in experiment [9], -1.32; in [10] it was 1.01 (inactive).

In the case of `C=CC[C@@]1(C(=O)NCCN2CCOCC2)N=C(c2ccc(OCCCO)cc2)O[C@@H]1c1ccccc1CN=[N+]=[N-]`, the z-score in experiment [1] is -0.0982; in experiment [2] it was 1.56; in experiment [3], 0.88; in experiment [4] it was -2.94; in experiment [5], -1.03; in experiment [6], 1.86. Moreover, the z-score was -0.224 (inactive) in experiment [7], -0.129 in [8], -0.029 in experiment [9] and -0.468 (inactive) in experiment [10].

For `C=CCC(OC(C)=O)[C@@H]1[C@@H](N(Cc2ccc(-c3ccccc3)cc2)C(=O)c2ccc(C)cc2)c2cc(OCCCO)ccc2N1C(=O)c1ccc2ccccc2n1` (stereo not given in full), the z-score in [1] was 3.36; in experiment [2], 0.389; in [3] it was 1.85; in experiment [4] it was -0.68; in [5], 1.28; in [6], 3.31. In addition, the z-score was 0.285 (inactive) in [7], 0.0312 in experiment [8], 1.96 in experiment [9] and 1.87 (inactive) in experiment [10].

Consider `CCCNC(=O)[C@@]1(C)c2ccccc2C(=O)N(Cc2ccc(OC(F)(F)F)cc2)[C@H]1c1ccc(CO)cc1`, for which the z-score was 0.951 in experiment [1]; -0.105 in [2]; 1.28 in [3]; 0.328 in experiment [4]; -0.0542 in experiment [5]; 3.34 in [6]. The z-score in experiment [7] is 0.45 (inactive); in experiment [8], -0.244; in [9], -0.949; in [10], -0.658 (inactive).

As to `C=C[C@H](C)[C@H](OC(=O)Nc1ccc(OC)cc1)c1ccc(O)c2ccccc12`, the z-score in experiment [1] is -0.697; in experiment [2] it was 0.256; in experiment [3], -1.87; in experiment [4], -2.98; in experiment [5], -4.25; in experiment [6], -3.3. In addition, the z-score in experiment [7] was -1 (inactive); in [8] it was -1.03; in [9], -2.07; in experiment [10], -0.232 (inactive).

Turning to `[N-]=[N+]=NCc1ccccc1[C@@H]1OC(c2ccc(OCCCO)cc2)=N[C@]1(Cc1ccccc1)C(=O)O`, the z-score in experiment [1] was 0.211; in experiment [2], 0.333; in [3], 0.865; in experiment [4], 0.229; in [5], -0.767; in experiment [6], -0.00992. The z-score in experiment [7] is -1.01 (inactive); in [8], -0.0434; in experiment [9] it was -0.969; in experiment [10], 0.45 (inactive).

For the compound `CN(C)CCCCCCNC(=O)[C@@H]1C[C@@H]2C(=O)N[C@@H](Cc3ccccc3)C(=O)N2[C@@H]1c1cccc(OCCO)c1`, the z-score in experiment [1] is -0.778; in experiment [2] it was 0.559; in experiment [3] it was -0.857; in experiment [4] it was 0.802; in experiment [5], -0.555; in experiment [6] it was -1.02. Also, the z-score is -0.822 (inactive) in experiment [7], 0.0287 in experiment [8], 0.316 in experiment [9] and -0.115 (inactive) in experiment [10].

For the compound `C=CCOC(=O)[C@H]1[C@@H]2C(=O)O[C@@H](c3ccccc3)[C@@H](c3ccccc3)N2[C@@H](c2ccc(OCCOC(=O)[C@H]3C[C@H]4C(=O)N[C@@H](CCCC[N+](C)(C)C)C(=O)N4[C@H]3c3ccc(O)cc3)cc2)[C@]12C(=O)Nc1ccccc12`, the z-score in experiment [1] is 1.6; in experiment [2] it was 0.6; in [3], 0.549; in [4] it was 0.419; in experiment [5], 0.337; in experiment [6], -1.12. Moreover, the z-score in [7] is 1.31 (inactive); in [8], -0.456; in experiment [9] it was -0.0465; in experiment [10], 0.896 (inactive).

Regarding `CC(C)C(CO)N1C(=O)[C@@H]2[C@H]3C(=O)OCC=C[C@H]3OC23C=CCN(c2ccc4ccccc4c2)C(=O)[C@@H]13` (stereo not given in full), the z-score is -0.339 in experiment [1]; 0.126 in [2]; 0.21 in experiment [3]; 0.88 in [4]; -1.02 in experiment [5]; -0.124 in experiment [6]. Moreover, the z-score in [7] was 0.106 (inactive); in experiment [8], -0.651; in [9], 1.1; in experiment [10], 0.156 (inactive).

`C=C(COC)C(=O)CC[C@@H](OC(=O)c1ccccc1-c1ccccc1C(=O)O)c1ccc(CO)o1`: the z-score in experiment [1] is -1.46; in experiment [2], -0.736; in [3] it was -2.67; in experiment [4], -1.69; in [5], -0.883; in [6], -2.74. The z-score was 0.429 (inactive) in [7], -0.323 in [8], -0.857 in [9] and -1.03 (inactive) in experiment [10].

On to `O=C(NCc1ccccc1)[C@@H]1c2ccccc2C(=O)N(C2CCCCC2)[C@H]1c1ccc(CO)cc1`, for which the z-score in experiment [1] is 1.53; in experiment [2], -0.116; in experiment [3], 1.54; in [4] it was 0.499; in [5], -0.0572; in experiment [6], 2.46. Also, the z-score was 0.401 (inactive) in experiment [7], 0.739 in experiment [8], -0.531 in experiment [9] and -0.222 (inactive) in experiment [10].

`COc1ccc([Si](C)(C)[C@H]2[C@H](CCO)O[C@@]3(C(=O)N(Cc4cccc(N5C(=O)c6cccc7cccc5c67)c4)c4ccccc43)[C@@H]2C)cc1`: the z-score was -1.02 in experiment [1]; 0.894 in [2]; -3.98 in [3]; -2.97 in experiment [4]; -4.23 in [5]; -0.139 in experiment [6]. Besides, the z-score in experiment [7] is 1.49 (inactive); in experiment [8], -1.02; in [9], -1.34; in [10], -2.92 (inactive).

Turning to `CCOC(=O)C=Cc1cccc(OC)c1O`, the z-score in [1] was -0.364; in [2] it was 0.532; in [3], -0.834; in [4] it was 0.408; in [5], -1.61; in experiment [6], -0.94. Moreover, the z-score in experiment [7] was 0.151 (inactive); in experiment [8], -0.149; in [9], -1.25; in [10], -0.787 (inactive).

On to `NC(=O)[C@@]1(CCS(=O)(=O)c2ccccc2)N=C(c2ccc(OCCCO)cc2)O[C@H]1c1ccccc1`, for which the z-score in experiment [1] is -0.291; in [2], 0.957; in experiment [3], -1.94; in [4], 0.614; in experiment [5], -1.13; in [6], -0.209. The z-score is -0.219 (inactive) in experiment [7], 0.634 in experiment [8], -0.659 in experiment [9] and 0.798 (inactive) in [10].
